PubChem BioAssay (NCI)
About 79,000 compounds went through this panel and 15% of them were active in at least one assay; those are over-represented in the sample as a whole. Rule as the data show it: active = growth inhibition above about 70%; inactive = the rest.

Experiments:
[1] = NCI Yeast Anticancer Drug Screen. Data for the rad50 strain (AID 155);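 also: 0% = growth of vehicle-only cultures of the same strain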; conditions: S. cerevisiae rad50 strain growth inhibition; at 50.0 µM; hits give high values
Outline: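 A DNA repair-deficient yeast mutant serves as the test organism; compound-induced growth inhibition is calculated against vehicle-treated cells.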

[2] = NCI Yeast Anticancer Drug Screen. Data for the mec2-1 strain (AID 157); conditions: S. cerevisiae mec2-1 strain, at 50.0 µM, hits give high values
Outline: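 Yeast mec2-1 mutant treated with compound. Readout: growth inhibition vs vehicle controls.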

[3] = NCI Yeast Anticancer Drug Screen. Data for the sgs1 mgt1 strain (AID 161);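 also: 0% = growth of cultures given vehicle only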; conditions: S. cerevisiae sgs1 mgt1 strain, at 50.0 µM, hits give high values
Outline: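 Test agents were incubated with a DNA-repair-mutant yeast strain. Growth was then read and compared against vehicle-treated controls.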

[4] = NCI Yeast Anticancer Drug Screen. Data for the cln2 rad14 strain (AID 165);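 also: 0% = growth equal to vehicle treated cultures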; conditions: S. cerevisiae cln2 rad14 strain, at 50.0 µM, hits give high values
Outline: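 cln2 rad14 yeast strain; compound exposure; growth inhibition read vs vehicle controls.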

[5] = NCI Yeast Anticancer Drug Screen. Data for the bub3 strain (AID 167); conditions: S. cerevisiae bub3 mutant strain, at 50.0 µM, hits give high values
Outline: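 Inhibition values come from growth of compound-treated mutant yeast normalised to vehicle-treated controls.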

[6] = NCI Yeast Anticancer Drug Screen. Data for the mlh1 rad18 strain (AID 175); conditions: S. cerevisiae mlh1 rad18 strain growth inhibition; at 50.0 µM; hits give high values
Outline: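 Yeast w/ defined DNA-repair lesions; compound exposure; growth vs vehicle controls → % inhibition.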

Measured: growth inhibition

CC1(C)CC(N2CCN(C3CC(C)(C)NC(C)(C)C3)CC2)CC(C)(C)N1
inactive: [1] -12.7% | [2] -19.6% | [3] -18.8% | [4] -8.3% | [5] -14.2%

COC(=O)CCCC(NC(=O)c1ccc([N+](=O)[O-])cc1)C(=O)OC (stereo unspecified)
inactive: [1] 19.1% | [2] -9.45% | [3] 13.9% | [4] 5.45% | [5] 13.7%

COc1ccc(OC)c(-c2nc3ccccc3c(=O)[nH]2)c1
inactive: [1] 9.1% | [2] 10.8% | [3] 3.35% | [4] 14.2% | [5] 22.8%

COC(=O)C1c2ccc(C)cc2-c2cc(C)ccc21
inactive: [1] 16.5% | [2] -36.9% | [3] 8.55% | [4] 17.4% | [5] 26.4%

CCCCCCC(O)CCCCCCCCCCCO (stereo unspecified)
inactive: [1] 41.5% | [2] -15.4% | [3] 1.05% | [4] -43% | [5] 10.2%

CC1(C)CC2(CC(C)(C)N1O)NC(=O)OC2=O
inactive: [1] 2.5% | [2] -5.3% | [3] -1.05% | [4] -18.6% | [5] -23.1%

COc1ccccc1C(N)c1ccccc1 (stereo unspecified)
inactive: [1] -13.1% | [2] -0.75% | [3] 15.9% | [4] 5.8% | [5] -0.7%

CCNC(=O)Oc1cccc(NC(=O)CC)c1
inactive: [1] 3.2% | [2] -4.2% | [3] -0.25% | [4] -14.2% | [5] 3.65%

S=c1nn[nH]n1-c1cccc2ccccc12
inactive: [1] 4.7% | [2] 1.9% | [3] -4.65% | [4] 2.6% | [5] -10.8%

CC(C)=NNC(=O)Nc1cccc(C)c1C
inactive: [1] 9.35% | [2] 15.2% | [3] -7.2% | [4] -47.3% | [5] -9.85%

O=S(=O)(O)c1ccccc1
inactive: [1] -16.6% | [2] -8.5% | [3] -6.05% | [4] -2.25% | [5] 0.15%

O=C(O)CCCc1ccc(Oc2ccccc2)cc1
inactive: [1] -6.05% | [2] -15.3% | [3] 22% | [4] -8.85% | [5] -5%

CCCCCCCC/C=C/CCCCCCCC(=O)OCC(C)(C)N1C(=O)CCC1=O
inactive: [1] -11.2% | [2] -20.4% | [3] -12.6% | [4] -11.2% | [5] -3.45%

CCOC(=O)c1[nH]c(CC(=O)O)c(C(=O)OC)c1C
inactive: [1] 8.25% | [2] 14.8% | [3] 19.1% | [4] -3.5% | [5] 26.5%

C#CC1(c2ccccc2)OCCO1
inactive: [1] 21.9% | [2] 17.4% | [3] 16.3% | [4] 4.55% | [5] -13.2%

CCC(C)(C)c1ccc(OCCCCNC(=O)c2ccc3ccccc3c2O)c(C(C)(C)CC)c1
inactive: [1] -7.65% | [2] 2.05% | [3] -14.2% | [4] -37.1%

c1ccc2cc(SSc3ccc4ccccc4c3)ccc2c1
inactive: [1] -30.1% | [2] -23.8% | [3] -15.9% | [4] 0.1% | [5] -17.2% | [6] -4.85%

COC(=O)c1cc(C(=O)c2ccccc2)cc2c1c(=O)[nH]c1ccccc12
inactive: [1] -0.95% | [2] -7.5% | [3] -16.4% | [4] -5.7% | [5] -23.9% | [6] 6.75%

O=[N+]([O-])c1cc(Br)cc2c1[nH]c1nc3ccc(C(F)(F)F)cc3nc12
inactive: [1] 45.5% | [2] -17.9% | [3] 8.1% | [4] 17.4% | [5] -2.2% | [6] -3.55%

N#CCC(=O)NCc1ccncc1
inactive: [1] -13.8% | [2] -50.4% | [3] -24.7% | [4] 7.85% | [5] -41% | [6] -13.1%

N#C/C(=C1\N=C(c2ccccc2O)Oc2ccccc21)c1ccc([N+](=O)[O-])cc1
inactive: [1] 6.85% | [2] -11.9% | [3] 13.1% | [4] -0.7% | [5] 4.35% | [6] -13.6%

CNC(=S)N(C)c1ccccc1
inactive: [1] 0.6% | [2] -9.85% | [3] -15.9% | [4] -57.4% | [5] 8.05% | [6] -23.3%

CC1=CC(=O)OC(=O)/C1=C/c1ccc(N(C)C)cc1
inactive: [1] -11.2% | [2] 33.8% | [3] -7.65% | [4] 19.7% | [5] 23% | [6] -9.4%
